Data as given in ChEMBL document CHEMBL1157539, “Thousands of chemical starting points for antimalarial lead identification” (Nature, 2010).

Columns and labels:
Assay type in all cases: functional
[1] = tested on: Plasmodium falciparum; assay: GSK_TCMDC: Inhibition of Plasmodium falciparum 3D7 in whole red blood cells, using parasite LDH activity as an index of growth. Test compounds present at 2uM
[2] = tested on: Plasmodium falciparum; assay: GSK_TCMDC: Inhibition of Plasmodium falciparum Dd2 in whole red blood cells, using parasite LDH activity as an index of growth. Test compounds present at 2uM
[3] = tested on: HepG2; assay: GSK_TCMDC: Percent inhibition of human HepG2 cell line. Test compounds present at 10uM.

Row | SMILES | Inhibition [1] [%] | Inhibition [2] [%] | Inhibition [3] [%]
1 | O=C(NC1CC1)c1ccc(N2CCN(Cc3ccc(Cl)cc3)CC2)nc1.O=C(O)C(F)(F)F | 84 | 81 | 16
2 | CC1CN(c2cccc3c2nc(-c2cncc(C#N)c2)n3CCNCc2ccccc2)CC(C)O1.O=C(O)C(F)(F)F (configuration not stated) | 83 | 9 | 0
3 | CN(C)c1cccc2c1nc(-c1ccco1)n2CCNCc1ccccc1.O=C(O)C(F)(F)F | 98 | 97 | 0
4 | Cc1cccc2nc(-c3cccc(-c4ccc(NC(=O)C5CCCO5)cc4)c3)[nH]c12 (configuration not stated) | 91 | 13 | 10
5 | CC1(CCCCN2CCC(Oc3ccc(F)cc3F)CC2)C(=O)Nc2ccccc21.Cl (configuration not stated) | 99 | 6 | 6
6 | Cc1csc(-c2nc(NCCc3c(C)noc3C)ncc2-c2ccsc2)n1 | 90 | 82 | 6
7 | O=C(Nc1cccc(CN2CCCN(Cc3ncc[nH]3)CC2)c1)c1cc2ccccc2s1.O=C(O)C(F)(F)F | 99 | 35 | 22
8 | CN=C(S)NN=C(C)c1ccccn1 | 98 | 99 | 64
9 | COc1cc2nc(C)nc(Nc3ccc(Oc4ccccc4)cc3)c2cc1OC.Cl | 100 | 72 | 0
10 | CCCC(=O)Nc1ccc(OCCCN(Cc2cccc(C(F)(F)F)c2)c2ccc(C#N)c(C(F)(F)F)c2)cc1 | 90 | 89 | 0
11 | Cc1ccc(C(=O)Nc2cccc(-c3ccc(N4CCN(C)CC4)nn3)c2)cc1[N+](=O)[O-] | 99 | 40 | 32
12 | CCC[C@@H]([C@@H](CC1CCCCC1)C(=O)N[C@H](C(=O)Nc1nccs1)[C@@H](C)OCc1ccccc1)N(O)C=O | 100 | 99 | 51
13 | Cc1nc(Nc2ccc(F)cc2)nc(N2CCc3cc(O)ccc3C2C)c1C.Cl (configuration not stated) | 99 | 97 | 0
14 | N#Cc1cncc(-c2nc3c(N4CCC(N5CCCC5)CC4)cccc3n2CCNCc2ccccc2)c1.O=C(O)C(F)(F)F | 100 | 58 | 3
15 | COc1ccc2ncc(F)c(CCN3CCC(NCc4cc(OC)c5c(c4)OCCO5)CC3)c2n1.Cl | 100 | 53 | 0
16 | COc1cccc(Nc2nnc(SCC(=O)NNC(=O)c3ccccn3)s2)c1 | 99 | 95 | 52
17 | COc1cc2nc(N3CC(C)N(C(=O)Cc4ccc(-c5ccccc5)cc4)C(C)C3)nc(N)c2cc1OC (configuration not stated) | 100 | 12 | 26
18 | COc1ccc(-c2csc(N(CCCN(C)C)C(=O)c3cc4c(C)nn(-c5ccccc5)c4s3)n2)cc1.Cl | 100 | 16 | 100
19 | N#Cc1ccccc1C1CCN(C2CCC(Nc3cc(-c4cccnc4)ccn3)CC2)CC1 (configuration not stated) | 100 | 78 | 38
20 | O=C(Nc1ccc(Cl)c(Cl)c1)N[C@H]1CCN(CCCCCNC(=O)C2CC2c2ccc(Cl)c(Cl)c2)C1 (some centres not stated) | 93 | 8 | 42

Row | SMILES | Inhibition [1] [%] | Inhibition [2] [%] | Inhibition [3] [%]
21 | CCN(CC)C(=O)C1CCCN(c2cc(C)nc(Nc3ccc(Cl)cc3)n2)C1 (configuration not stated) | 94 | 64 | 13
22 | COc1ccc(NC(=O)/C=C/c2cc(F)cc(C(F)(F)F)c2)cc1OCCN(C(C)C)C(C)C.O=C(O)C(F)(F)F | 97 | 21 | 18
23 | O=C(/C=C/c1ccc(Cl)cc1)NCCCCCN1CCC(C(=O)Nc2cccc(Cl)c2)CC1 | 97 | 0 | 22
24 | Cn1nc(-c2cccc(CNC3CCc4ccccc43)c2)c2cnc(NCCCN3CCCC3)nc21 (configuration not stated) | 99 | 15 | 29
25 | Cc1ccc(F)c(C(=O)Nc2cccc(-c3nn4ccccc4c3-c3ccnc(Nc4cccc(F)c4)n3)c2)c1F | 98 | 60 | 35
26 | CCN(CC)CCCC(C)Nc1c(-c2ccc(C)cc2)cnc2ccccc12 (configuration not stated) | 85 | 65 | 8
27 | Cc1ccc2c(NC(=O)Nc3ccc(N(C)C)cc3)cc(C)nc2c1 | 98 | 20 | 0
28 | COc1ccc2[nH]c(-c3ccccc3)cc(=NN=Cc3ccncc3)c2c1 | 99 | 27 | 14
29 | O=C(/C=C/c1ccc(Cl)c(Cl)c1)NCCCCCN1CCC(NC(=O)NC2CCCCCC2)CC1 | 99 | 41 | 15
30 | CC(=O)Nc1ccc(S(=O)(=O)Nc2c(C)cc(Cc3cnc(N)nc3N)cc2C)cc1 | 94 | 0 | 6
31 | Cc1cc(N[C@@H](CC(C)C)C(=O)NC2CCCC2)nc(NCc2ccccc2C)n1.O=C(O)C(F)(F)F | 98 | 44 | 2
32 | Cc1onc(-c2c(Cl)cccc2Cl)c1C(=O)N1CCc2cc3nccc(N4CCN5CCC[C@H]5C4)c3cc21 | 100 | 58 | 3
33 | COc1ccc(CNCc2ccc(-c3cccc(-c4nc5cc(F)ccc5[nH]4)c3)cc2)cc1.O=C(O)C(F)(F)F | 100 | 94 | 33
34 | CCCC[C@H](NC(=O)OC(C)(C)C)C(=O)Nc1ccc(Cc2ccc(NC(=O)[C@H](CCCC)NC(=O)OC(C)(C)C)cc2)cc1 | 95 | 71 | 5
35 | O=C(N[C@@H](Cc1ccccc1)C(=O)NCc1cccc(C(F)(F)F)c1)c1ccc(O)c(-c2ccc(Cl)c(Cl)c2)c1 | 96 | 97 | 0
36 | COc1cccc(C(=O)N2CCN(Cc3cccc(NC(=O)c4cccs4)c3)CC2)c1.O=C(O)C(F)(F)F | 95 | 95 | 6
37 | Nc1ccc(Oc2ccc(Cc3cnc(N)nc3N)cc2)cc1 | 86 | 5 | 10
38 | CC(=O)Nc1ccc(NC(=O)c2cc(-c3cc(Cl)ccc3O)n[nH]2)cc1 | 100 | 100 | 1
39 | COc1ccc(CNC2CCN(C)CC2)cc1-c1ccc(S(=O)(=O)NC2CCC2)c(C)c1.O=C(O)C(F)(F)F | 100 | 96 | 24
40 | CCCC(=O)c1cnc2cc(O)ccc2c1Nc1ccccc1C | 99 | 93 | 14

Row | SMILES | Inhibition [1] [%] | Inhibition [2] [%] | Inhibition [3] [%]
41 | Fc1ccc2[nH]c(-c3cccc(-c4ccc(CN5CCN(CCN6CCOCC6)CC5)cc4)c3)nc2c1.O=C(O)C(F)(F)F | 100 | 100 | 30
42 | O=C(/C=C/c1ccc(Cl)c(Cl)c1)N1CCC(CCN2CCC(c3c[nH]c4ccncc34)CC2)CC1 | 100 | 70 | 13
43 | CC(C)CNCc1cccc(-c2cccc(CN(CCN(C)C)C(=O)NCCc3ccccc3)c2)c1.O=C(O)C(F)(F)F | 99 | 83 | 84
44 | CCn1c(C)cc(C=C2SC(=Nc3ccccc3)NC2=O)c1C | 90 | 87 | 27
45 | Fc1ccc(COc2ccc(Nc3ncnc4ccc(I)cc34)cc2Cl)cc1 | 86 | 30 | 28
46 | Cc1cccc2nc(-c3ccc(-c4cccc(CNCc5cccc(N)c5)c4)cc3)[nH]c12.O=C(O)C(F)(F)F | 100 | 87 | 0
47 | COCC(C)n1c(C)cc(C(=O)CSc2nnc(Nc3ccccc3)s2)c1C (configuration not stated) | 97 | 98 | 0
48 | COc1ccc(-n2c(=O)c3c(n4c(SC(C)C)nnc24)-c2ccccc2CC32CCCCC2)cc1 | 99 | 15 | 0
49 | Cc1ccc2[nH]c(-c3cc(-c4cccc(CCN5CCOCC5)c4)cnc3N)nc2c1.O=C(O)C(F)(F)F | 100 | 99 | 50
50 | COc1ccccc1-c1cc(C(=O)N2CCN(S(=O)(=O)c3ccc(C)cc3)CC2)[nH]n1 | 88 | 88 | 0
51 | COc1cc(NC(=O)c2ccc3c(=O)n(Cc4ccccc4)c(=S)[nH]c3c2)cc(OC)c1OC | 94 | 47 | 6
52 | COc1ccc(NC(=O)[C@H](Cc2ccccc2)Nc2cc(C)nc(NCCN3CCCC3)n2)cc1.O=C(O)C(F)(F)F | 97 | 3 | 15
53 | CN1CCC(N(Cc2ccc(-c3ccc(C(F)(F)F)cc3)cc2)C(=O)Cn2c(SCc3cccc(F)c3F)cc(=O)c3c2CCC3)CC1.O=C(O)C(O)C(O)C(=O)O | 89 | 83 | 50
54 | CCN(CC)CCN(Cc1ccc(-c2ccc(C(F)(F)F)cc2)cc1)C(=O)Cn1c(CCc2cccc(F)c2F)nc(=O)c2ccc(F)cc21.O=C(O)C(O)C(O)C(=O)O | 98 | 41 | 14
55 | COc1ccc(OCC(O)CN(Cc2ccccc2OC)C(=O)Nc2ccc(Br)cc2)cc1 (configuration not stated) | 97 | 2 | 8
56 | CC(=O)Nc1ccc(CCNC(C)Cc2ccc(C(=O)Nc3ccc(CC(C)NCCc4cccc(Cl)c4)cc3)cc2)cc1.Cl (configuration not stated) | 100 | 84 | 50
57 | Cc1ccc2c(c1C)NC(=O)C21NN=C(c2ccccc2)S1 (configuration not stated) | 97 | 65 | 31
58 | C[C@H](Cc1ccc(OCCCCCCOc2ccc(C[C@@H](C)NC[C@H](O)c3cccc(Cl)c3)cc2)cc1)NC[C@H](O)c1cccc(Cl)c1.Cl | 99 | 99 | 99
59 | O=S(=O)(c1cccc(Cl)c1F)N(CCC(O)(C(F)(F)F)C(F)(F)F)Cc1cccc(O)c1 | 100 | 86 | 0
